In PubChem BioAssay (NCATS):
Results filed as inconclusive are left out. Values without a mark were called inactive. Activity calls are given as the source filed them. Calls come from the whole dose curve; as a rule, active = well fitted activation curve with a large enough effect; inconclusive = small, poorly fitted or top-dose-only effect; inactive = no such curve, though single readings can be large or run the other way.

These compounds were tested against Cellular tumor antigen p53 (Homo sapiens) (UniProt P04637) (assay: Primary qHTS for small molecule compounds that upregulate eGFP-tagged delta133p53alpha (in N-terminal) cells. (AID 2060322; note: nearly all actives have a fitted effect of over 75% in size;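 for activation: series mostly up to about 56 µM; 0% = DMSO vehicle and 100% = reference activator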)). Conditions: NCI-H358 eGFP-delta133p53alpha fluorescence, 24 h; activation: stronger effect = higher value.
Method in brief: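 NCI-H358 cells pre-induced 24 h with 10 ng/ml doxycycline for eGFP-delta133p53alpha, plated dox-free and exposed 24 h at 37C to titrated compounds. Fixed, Hoechst-stained; gated GFP peak intensity by laser scanning cytometry, normalized to DMSO (0%) and 57.5 uM 5-azacytidine (100%).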
Potency is the fitted concentration of half-maximal effect.

Sequence of Cellular tumor antigen p53 (Homo sapiens) (P04637 whole entry, looked up): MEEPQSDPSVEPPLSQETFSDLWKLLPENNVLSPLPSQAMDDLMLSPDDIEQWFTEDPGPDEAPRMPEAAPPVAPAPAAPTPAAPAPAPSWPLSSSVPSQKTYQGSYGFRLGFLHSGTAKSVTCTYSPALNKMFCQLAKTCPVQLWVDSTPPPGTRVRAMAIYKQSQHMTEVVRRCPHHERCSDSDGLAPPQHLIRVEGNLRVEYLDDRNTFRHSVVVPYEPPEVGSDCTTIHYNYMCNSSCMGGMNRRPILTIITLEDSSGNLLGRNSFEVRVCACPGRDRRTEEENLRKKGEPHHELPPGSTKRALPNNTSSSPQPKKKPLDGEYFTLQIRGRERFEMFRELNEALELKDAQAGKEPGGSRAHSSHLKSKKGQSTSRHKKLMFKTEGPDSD

| SMILES | activation [%] | Potency |
| --- | --- | --- |
| Cc1cc(C(=O)N2Cc3cnn(C)c3Nc3ccccc32)ccc1CNC(=O)N1CCC[C@H]1C(=S)N1CCCN(C)CC1 | -0.893 |  |
| CC[C@H]1OC(=O)[C@H](C)C(=O)[C@H](C)[C@@H](O[C@H]2O[C@H](C)C[C@H](N(C)C)[C@@H]2O)[C@](C)(OC)C[C@@H](C)C(=O)[C@H](C)[C@H]2N(CCCCn3cnc(-c4cccnc4)c3)C(=O)O[C@]12C | 1.46 |  |
| C[C@@H]1[C@H](O)[C@@H](C)C=CC=CC=CC=CC=CC=CC=C[C@H](O[C@@H]2O[C@H](C)[C@H](O)[C@H](N)[C@@H]2O)C[C@@H]2O[C@](O)(C[C@@H](O)C[C@@H](O)[C@H](O)CC[C@@H](O)C[C@@H](O)CC(=O)O[C@H]1C)C[C@H](O)[C@@H]2C(=O)O | -1.15 |  |
| CC1CCc2cc(F)cc3c(=O)c(C(=O)O)cn1c23 (centres undefined) | 23.2 |  |
| CC1CCC2(OC1)OC1CC3C4CCC5C[C@@H](O[C@@H]6O[C@H](CO[C@@H]7OC[C@@H](O)[C@H](O)[C@H]7O)[C@H](O)[C@H](O)[C@H]6O)CC[C@]5(C)C4CC[C@]3(C)C1C2C (some centres undefined) | 8.4 |  |
| c1ccc(OCc2ccc(CCCN3CCOCC3)cc2)cc1 | -7.53 |  |
| CC(=O)N[C@@H](CCC(N)=O)C(=O)O | -8.37 |  |
| FC(F)(F)c1ccc(C=Cc2nc(COc3ccc(CCCCn4ccnn4)cc3)co2)cc1 |  | 24.3 µM (active) |
| CC(C)=C(C#N)C(=O)N1CCCN(c2cc(NCCC(=O)O)nc(-c3ccccn3)n2)CC1 | 3.35 |  |
